Measurements reported in PubChem BioAssay AID1159580 (chemical genetic matrix, 2015).
“And” between values parts separate entries of the source, which are not always exact repeats. Equal values may be shown once. The whole screen tested about 5,500 compounds, of which about 2,000 (36%) were called active. Not shown: some 18% with an inconclusive outcome. The list shows a part of the results. A number with no mark means an inactive call. No stated cut-off is given here; in the data, active means normalized growth mostly below about 0.91 (no sharp cut-off); inconclusive means no clear call, values can overlap the other calls; inactive means mostly above about 0.92.

Assay: chemical genetic growth profiling, strain panel (AID 1159580);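 further: tested at 20 µM; growth read once vehicle control cultures reached saturation at 30 °C; 1 = growth at the plate median or of vehicle wells; lower values mean less growth of the strain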
Conditions: S. cerevisiae deletion strains, growth OD
[1] = locus YHR030C, strain SLT2, active compounds read low
[2] = locus YHR079C, strain IRE1, active compounds read low
[3] = locus YJL095W, strain BCK1, active compounds read low
[4] = locus YJR066W, strain TOR1, active compounds read low
[5] = locus YLR113W, strain HOG1, active compounds read low
[6] = locus YNL183C, strain NPR1, active compounds read low
[7] = locus YOR231W, strain MKK1, active compounds read low
[8] = locus YPL256C, strain CLN2, active compounds read low

COc1c(-c2coc3cc4c(cc3c2=O)CC(O)C(C)(C)O4)ccc2c1C=CC(C)(C)O2 (stereo not drawn)
normalized growth (locus YAL021C, strain ccr4, active compounds read low): 0.992
normalized growth (locus YAL026C, strain drs2, active compounds read low): 0.978
normalized growth (locus YAL030W, strain snc1, active compounds read low): 0.996
normalized growth (locus YBL061C, strain skt5, active compounds read low): 0.983
normalized growth (locus YBR009C, strain hhf1, active compounds read low): 0.97
normalized growth (locus YBR023C, strain chs3, active compounds read low): 0.983
normalized growth (locus YBR171W, strain sec66, active compounds read low): 0.973
normalized growth (locus YBR231C, strain swc5, active compounds read low): 0.989
normalized growth (locus YBR279W, strain paf1, active compounds read low): 0.989
normalized growth (locus YCL011C, strain gbp2, active compounds read low): 0.992
normalized growth (locus YCL016C, strain dcc1, active compounds read low): 0.986
normalized growth (locus YCL069W, strain vba3, active compounds read low): 0.97
normalized growth (locus YCR088W, strain abp1, active compounds read low): 0.979
normalized growth (locus YDL005C, strain med2, active compounds read low): 0.972
normalized growth (locus YDL040C, strain nat1, active compounds read low): 0.987
normalized growth (locus YDR001C, strain nth1, active compounds read low): 0.979
normalized growth (locus YDR069C, strain doa4, active compounds read low): 1
normalized growth (locus YDR137W, strain rgp1, active compounds read low): 0.902
normalized growth (locus YDR159W, strain sac3, active compounds read low): 0.973
normalized growth (locus YDR195W, strain ref2): 1.05
normalized growth (locus YDR297W, strain sur2, active compounds read low): 0.978
normalized growth (locus YDR334W, strain swr1, active compounds read low): 0.958
normalized growth (locus YDR335W, strain msn5, active compounds read low): 0.974
normalized growth (locus YDR392W, strain spt3, active compounds read low): 0.829
normalized growth (locus YEL003W, strain gim4, active compounds read low): 0.99
normalized growth (locus YEL037C, strain rad23, active compounds read low): 0.973
normalized growth (locus YEL061C, strain CIN8 (second series), active compounds read low): 0.98
normalized growth (locus YER015W, strain faa2, active compounds read low): 0.991
normalized growth (locus YER016W, strain bim1, active compounds read low): 0.992
normalized growth (locus YER111C, strain swi4, active compounds read low): 0.973
normalized growth (locus YER155C, strain BEM2 (second series), active compounds read low): 0.967
normalized growth (locus YFR010W, strain ubp6, active compounds read low): 0.989
normalized growth (locus YGL167C, strain pmr1, active compounds read low): 0.969
normalized growth (locus YGL173C, strain kem1, active compounds read low): 0.989
normalized growth (locus YGL227W, strain vid30, active compounds read low): 0.992
normalized growth (locus YGL240W, strain doc1, active compounds read low): 0.979
normalized growth (locus YGL253W, strain hxk2, active compounds read low): 0.983
normalized growth (locus YHR013C, strain ard1, active compounds read low): 0.954
normalized growth (locus YHR027C, strain rpn1, active compounds read low): 1
normalized growth [1]: 0.932
normalized growth [2]: 0.929
normalized growth (locus YHR142W, strain chs7, active compounds read low): 0.942
normalized growth (locus YJL092W, strain hpr5, active compounds read low): 0.99
normalized growth (locus YJL095W, strain BCK1 (second series), active compounds read low): 0.983
normalized growth [3]: 0.94
normalized growth (locus YJL115W, strain asf1, active compounds read low): 0.971
normalized growth (locus YJL129C, strain trk1, active compounds read low): 0.887
normalized growth (locus YJL154C, strain vps35, active compounds read low): 0.97
normalized growth (locus YJL164C, strain tpk1, active compounds read low): 0.974
normalized growth (locus YJL166W, strain qcr8, active compounds read low): 0.979
normalized growth (locus YJL187C, strain SWE1, active compounds read low): 0.991
normalized growth [4]: 0.865
normalized growth (locus YKL160W, strain elf1, active compounds read low): 0.992
normalized growth (locus YKR026C, strain gcn3, active compounds read low): 0.957
normalized growth (locus YKR091W, strain srl3, active compounds read low): 0.992
normalized growth (locus YLL001W, strain dnm1, active compounds read low): 0.991
normalized growth (locus YLL026W, active compounds read low): 0.989
normalized growth (locus YLL041C, strain sdh2, active compounds read low): 1.01
normalized growth (locus YLR027C, strain aat2, active compounds read low): 0.996
normalized growth [5]: 0.996
normalized growth (locus YLR221C, strain rsa3, active compounds read low): 0.991
normalized growth (locus YLR258W, strain gsy2, active compounds read low): 0.965
normalized growth (locus YLR262C, strain YPT6 (second series), active compounds read low): 0.877
normalized growth (locus YLR320W, strain mms22, active compounds read low): 0.962
normalized growth (locus YLR342W, strain FKS1, active compounds read low): 0.98
normalized growth (locus YLR357W, strain rsc2, active compounds read low): 0.967
normalized growth (locus YLR370C, strain arc18, active compounds read low): 0.995
normalized growth (locus YLR384C, strain iki3, active compounds read low): 0.976
normalized growth (locus YML120C, strain ndi1, active compounds read low): 1.01
normalized growth (locus YMR058W, strain fet3, active compounds read low): 0.993
normalized growth (locus YMR125W, strain sto1, active compounds read low): 0.988
normalized growth (locus YMR129W, active compounds read low): 0.982
normalized growth (locus YMR205C, strain PFK2, active compounds read low): 0.961
normalized growth (locus YMR231W, strain pep5, active compounds read low): 0.963
normalized growth (locus YNL071W, strain lat1, active compounds read low): 0.975
normalized growth [6]: 0.922
normalized growth (locus YNL209W, strain ssb2, active compounds read low): 1
normalized growth (locus YNL248C, strain rpa49, active compounds read low): 0.971
normalized growth (locus YNL322C, strain KRE1 (second series), active compounds read low): 1.02
normalized growth (locus YNR049C, strain mso1, active compounds read low): 0.99
normalized growth (locus YOR001W, strain rrp6, active compounds read low): 0.973
normalized growth (locus YOR070C, strain gyp1, active compounds read low): 0.992
normalized growth (locus YOR080W, strain dia2, active compounds read low): 0.994
normalized growth (locus YOR083W, strain WHI5, active compounds read low): 0.978
normalized growth (locus YOR106W, strain vam3, active compounds read low): 0.962
normalized growth [7]: 0.94
normalized growth (locus YOR265W, strain rbl2, active compounds read low): 0.98
normalized growth (locus YOR270C, strain vph1, active compounds read low): 0.608 (active)
normalized growth (locus YOR290C, strain snf2, active compounds read low): 0.955
normalized growth (locus YPL051W, strain arl3, active compounds read low): 0.972
normalized growth (locus YPL078C, strain atp4, active compounds read low): 0.972
normalized growth (locus YPL106C, strain sse1, active compounds read low): 1.01
normalized growth (locus YPL240C, strain hsp82, active compounds read low): 0.982
normalized growth [8]: 0.922

COc1c(CC(=O)c2cc3c(cc2O)OC(C)(C)C(O)C3)ccc2c1C=CC(C)(C)O2 (stereo not drawn)
normalized growth (locus YBR021W, strain FUR4, active compounds read low): 0.653 (active)
normalized growth (locus YBR229C, strain ROT2, active compounds read low): 0.998
normalized growth (locus YCL029C, strain bik1, active compounds read low): 0.975
normalized growth (locus YDL035C, strain GPR1, active compounds read low): 1.01
normalized growth (locus YDL074C, strain BRE1, active compounds read low): 0.926
normalized growth (locus YDL101C, strain DUN1, active compounds read low): 1.01
normalized growth (locus YDL185W, strain tfp1, active compounds read low): 1
normalized growth (locus YDL192W, strain arf1, active compounds read low): 0.96
normalized growth (locus YDR101C, strain arx1, active compounds read low): 0.974
normalized growth (locus YDR162C, strain NBP2, active compounds read low): 1.01
normalized growth (locus YDR318W, strain mcm21, active compounds read low): 0.984
normalized growth (locus YDR388W, active compounds read low): 0.994
normalized growth (locus YDR502C, strain sam2, active compounds read low): 1.01
normalized growth (locus YEL061C, strain CIN8, active compounds read low): 1.01
normalized growth (locus YER110C, active compounds read low): 1.01
normalized growth (locus YER155C, strain BEM2, active compounds read low): 0.989
normalized growth (locus YER167W, strain BCK2, active compounds read low): 1
normalized growth (locus YGL078C, strain dbp3, active compounds read low): 1.01
normalized growth (locus YGL086W, strain mad1, active compounds read low): 0.979
normalized growth (locus YGL248W, strain PDE1, active compounds read low): 1.02
normalized growth (locus YGR078C, strain PAC10, active compounds read low): 1.03
normalized growth (locus YGR135W, strain pre9, active compounds read low): 1.05
normalized growth (locus YGR252W, strain gcn5, active compounds read low): 0.937
normalized growth [1]: 0.955
normalized growth (locus YHR079C, strain IRE1 (second series), active compounds read low): 1
normalized growth [2]: 0.958
normalized growth (locus YHR094C, strain hxt1, active compounds read low): 1.01
normalized growth (locus YHR129C, strain ARP1, active compounds read low): 0.997
normalized growth (locus YHR200W, strain rpn10, active compounds read low): 1
normalized growth (locus YIL066C, strain RNR3, active compounds read low): 0.997
normalized growth (locus YIL073C, strain SPO22, active compounds read low): 1.05
normalized growth (locus YIL125W, strain kgd1, active compounds read low): 0.982
normalized growth (locus YIR030C, strain dcg1, active compounds read low): 0.987
normalized growth [3]: 0.981 and 0.988
normalized growth (locus YJL134W, strain LCB3, active compounds read low): 0.996
normalized growth (locus YJL168C, strain set2, active compounds read low): 1.02
normalized growth (locus YJL187C, strain SWE1 (second series), active compounds read low): 1.02
normalized growth [4]: 0.935
normalized growth (locus YKL009W, strain mrt4, active compounds read low): 0.992
normalized growth (locus YKL068W, active compounds read low): 1
normalized growth (locus YKL085W, strain MDH1 (second series), active compounds read low): 0.998
normalized growth (locus YKL085W, strain MDH1, active compounds read low): 0.998
normalized growth (locus YKR001C, strain vps1, active compounds read low): 0.961
normalized growth (locus YLR039C, strain RIC1, active compounds read low): 1.08
normalized growth (locus YLR058C, strain SHM2, active compounds read low): 0.999
normalized growth (locus YLR102C, strain apc9, active compounds read low): 0.992
normalized growth [5]: 0.961
normalized growth (locus YLR262C, strain YPT6, active compounds read low): 1.02
normalized growth (locus YLR268W, strain sec22, active compounds read low): 0.977
normalized growth (locus YLR371W, strain rom2, active compounds read low): 0.998
normalized growth (locus YLR418C, strain cdc73, active compounds read low): 0.938
normalized growth (locus YML016C, strain PPZ1, active compounds read low): 0.999
normalized growth (locus YML032C, strain rad52, active compounds read low): 0.982
normalized growth (locus YML124C, strain tub3, active compounds read low): 0.984
normalized growth (locus YMR078C, strain ctf18, active compounds read low): 1
normalized growth (locus YMR223W, strain ubp8, active compounds read low): 1.01
normalized growth (locus YMR263W, strain SAP30, active compounds read low): 0.996
normalized growth (locus YMR307W, strain GAS1, active compounds read low): 0.807
normalized growth (locus YNL067W, strain RPL9B, active compounds read low): 1.01
normalized growth (locus YNL128W, strain TEP1, active compounds read low): 1.01
normalized growth (locus YNL153C, strain GIM3, active compounds read low): 1.06
normalized growth [6]: 0.937
normalized growth (locus YNL233W, strain BNI4, active compounds read low): 0.997
normalized growth (locus YNL250W, strain rad50, active compounds read low): 1.06
normalized growth (locus YNL271C, strain bni1, active compounds read low): 0.996
normalized growth (locus YNL298W, strain CLA4, active compounds read low): 0.991
normalized growth (locus YNL307C, strain MCK1, active compounds read low): 0.988
normalized growth (locus YNR052C, strain pop2, active compounds read low): 0.993
normalized growth (locus YOL012C, strain htz1): 1.64
normalized growth (locus YOL147C, strain pex11, active compounds read low): 0.988
normalized growth (locus YOR061W, strain CKA2, active compounds read low): 0.996
normalized growth (locus YOR069W, strain VPS5, active compounds read low): 1
normalized growth (locus YOR136W, strain idh2, active compounds read low): 0.996
normalized growth (locus YOR144C, strain elg1, active compounds read low): 0.995
normalized growth (locus YOR184W, strain ser1, active compounds read low): 0.851 (active)
normalized growth [7]: 0.951
normalized growth (locus YOR316C, strain cot1, active compounds read low): 0.998
normalized growth (locus YPL055C, strain LGE1, active compounds read low): 0.942
normalized growth [8]: 0.962
normalized growth (locus YPR119W, strain clb2, active compounds read low): 0.999
normalized growth (locus YPR141C, strain kar3, active compounds read low): 1
normalized growth (locus YPR163C, strain tif3, active compounds read low): 0.988
normalized growth (locus YPR167C, strain met16, active compounds read low): 1
normalized growth (strain wtn01, active compounds read low): 0.972
